Each sequence was assayed on PPARg DBDmut IVT, anti-PPARg (DBD mutation: PPARg1 K132A/R137A, NR concentration 270 nM) (assay: PBM binding z-score (relative to random genomic background probes); higher = stronger binding; sequences stand for … in GC…GCGATTGACAGCGTAGAATGAAGG).
Summary of the method: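 For binding z-scores, the reference was random background probes on custom Agilent 4×180K protein-binding microarrays. These arrays were incubated 1 h with ligand-free nuclear receptor dimers in PBS pH 7.4, 2% milk, 0.02% Triton X-100, 1 mM DTT, 0.2 mg/mL BSA and 0.4 mg/ml salmon testes DNA. Fluorescence was scanned after antibody detection of each partner (one per run) and regression-normalized.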

Sequence	PBM binding z-score
CCGACTGGGCCAAAGGTTACCATACTCAGTACGA	-0.431
AGTAAAAGTTCATCTAGGTAACGTAAGATATGCT	1.83
CCTTACGGGTCACTGACAGGTTATATCATTTGGA	0.355
GCGACTGGGGCATCAGCAGCTTACCATAACTTAA	-0.628
GCTGCTAGGTCAACTAATGGTCAGCTAAAGCTCG	-0.784
CCTACTGGGCCACGAAGGGTCATTGATTCAGTGA	-1.2
ACAGACAGGTGATGAAGGTAACTAAGGCTATCAT	-0.211
TCTTGTAGATCAAGCAGGTTGAGAAAGCCTGAGT	-0.244
TCTATTAGTTGATTAGGGCGACCGAAACAGCGGA	0.554
CTACCAAGGTGAGCAAGGTCGTTGATTACTATTC	-0.00619
ATCGAAAGGTCGTGAGGTGGGTATACAGAAAGGC	1.49
CTCGAAAGGTCGCTTGAGGTGAGTATACGGATAA	0.0176
CCTTACGGGTCAAGGCTATAGCACGGGTGGTACG	-0.381
AGAATGAGGTTATTAAGATTAGGGAATTGCGGTC	0.542
TCTCGGAGGACTCGAAAGGTCAGAGCTCGACATC	-0.419
ATCTCTAGGTATAGTTCAGTGAAAGATCGATAGA	2.13
CATACTAGGTCACGAAAGGTCAAAGTCGAATGAC	1.91
CCTACTGGGCCCAAGGTCATTGATTCCAATGCTC	-1.27
GGAACGATGGCAAGTTGATAGCAGAGTTTGATGG	-0.527
TCTTGTAGATCATAGGTTAAGAAAGCCGAAGCCT	1.11
CGTCCAAGGTCAAAGGCCAGTGAAGAGATGACGG	0.106
TCATATAGGTAAACAAGTGAAAGTCCGTAAGTTA	0.969

Reference: the supplement of paper PMC6555819
